# Screening data as filed in PubChem BioAssay.
# G9a inh – blocks human histone lysine methyltransferase G9a. G9a H3K9 monomethylation, AlphaScreen, 2 h. Potency, µM (series often up to 102 µM), for inactives: top-dose activity, negative = inhibition, hits mostly inhibitors. 350,000 compounds, 8.8% hits. AID 504332; further: on the % scale 0 is the no-effect control and ±100 the full control effect; nearly all actives have a fitted effect of over 75% in size
# Target sequence (Q96KQ7 913-1193 limits assumed): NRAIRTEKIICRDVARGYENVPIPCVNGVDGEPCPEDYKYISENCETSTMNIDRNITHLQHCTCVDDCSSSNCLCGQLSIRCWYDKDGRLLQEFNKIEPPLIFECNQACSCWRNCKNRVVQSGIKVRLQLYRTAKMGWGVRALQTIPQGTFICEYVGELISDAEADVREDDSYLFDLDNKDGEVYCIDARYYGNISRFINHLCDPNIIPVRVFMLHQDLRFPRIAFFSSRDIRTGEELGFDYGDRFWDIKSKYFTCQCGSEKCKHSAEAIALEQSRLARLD
#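 Step 1: enzyme (final 20 nM) with compound, 15 min RT. Step 2: substrate peptide 500 nM and SAM 20 uM, 2 h RT. Step 3: anti-H3K9me1 antibody and AlphaScreen beads, 10 min, then plate read.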
# GLS inhibitor – blocks human kidney-isoform glutaminase activity. O94925. Potency, µM (titrated, usually from 45.5 µM), inactives show top-dose activity change, negative = inhibition, actives largely listed as inhibitors. GLS enzymatic activity, qHTS titration. 410,000 compounds, 0.21% hits; further: on the % scale 0 is the no-effect control and ±100 the full control effect
#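 hKGA in 45 mM KH2PO4 pH 8.2, 0.02% Tween-20 with pin-transferred compounds; 1 mM L-glutamine (stock) plus glutamate oxidase/HRP/Amplex Red coupling added. Fluorescence read initially and after 30 min at RT.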
# HP1b binding inh – blocks HP1-beta chromodomain binding to methylated histone tails. P83916. AlphaScreen HP1-beta / biotin-H3K9me3 peptide binding. Potency, µM (titrated, usually from 114 µM), inactives show at the highest dose activity change, negative = inhibition, most hits filed as inhibitors. 390,000 compounds, 0.56% hits. AID 540317; further: nearly all actives have a fitted effect of over 70% in size
# Target sequence (P83916 whole entry, looked up): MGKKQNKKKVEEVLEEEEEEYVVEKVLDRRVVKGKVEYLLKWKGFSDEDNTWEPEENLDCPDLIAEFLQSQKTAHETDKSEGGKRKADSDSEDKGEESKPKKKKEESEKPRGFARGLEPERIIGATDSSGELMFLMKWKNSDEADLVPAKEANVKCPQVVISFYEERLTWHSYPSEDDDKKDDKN
#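 HP1-beta protein (50 nM final) preincubated 30 min at room temperature with biotinylated H3(1-18)K9me3 peptide (50 nM) in PBS pH 7.4, 0.01% Tween-20, then compound added for 30 min. AlphaScreen streptavidin donor/nickel chelate acceptor beads (10 ug/mL final), 30 min dark, luminescence read.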
# JMJD2A Tudor – JMJD2A Tudor domain (human) inhibition. O75164. Potency, µM (top dose mostly 114 µM), for the others: at the highest dose activity change, negative = inhibition, usual class: inhibitors. AlphaScreen JMJD2A-Tudor / H3K4me3 peptide binding. 390,000 compounds, 4.4% hits; further: on the % scale 0 is the no-effect control and ±100 the full control effect; nearly all actives have a fitted effect of over 50% in size
# BAZ2B inh – BAZ2B (human) inhibition | AlphaScreen BAZ2B-H3K14Ac peptide displacement | Potency, µM (highest dose often 114 µM), inactives show at the top dose activity change, negative = inhibition, actives largely listed as inhibitors | 360,000 compounds, 4.4% hits; further: on the % scale 0 is the no-effect control and ±100 the full control effect; nearly all actives have a fitted effect of over 60% in size
#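 Protein-peptide AlphaScreen: BAZ2B 50 nM, b-H3K14Ac 50 nM, 1x PBS pH 7.4 + 0.01% Tween-20. Preincubation 30 min RT; cpd 30 min RT (top 110 uM); beads 20 min RT, light-protected.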
# Starred values were filed as active, the others as inactive; ? = inconclusive; . = no result shown; ! = not confirmed by another sample; [ ] = dose if it differs, or a comment. This is a sample that favours compounds with a hit; in the whole collection about 10% have one here. The call rests on the fitted dose curve; in most records, active means well fitted curve in the direction sought with a large enough effect; inconclusive means small, poorly fitted or top-dose-only effect, or another doubt; inactive means no such curve, though single readings can be large; an effect the other way counts as inactive or inconclusive. Potency means the concentration at half of the fitted maximal effect.
SMILES,G9a inh,GLS inhibitor,HP1b binding inh,JMJD2A Tudor,BAZ2B inh
O=C(CSc1nnnn1Cc1ccccc1)NC1CCCCC1,50µM*,-3%,38%,-1%,-13%
COc1ccc(N2C(=O)CC(N3CCN(Cc4ccc5c(c4)OCO5)CC3)C2=O)cc1 (stereo not given),40µM*,-2%,35%,-19%,-2%
O=C(O)C1CCCCC1C(=O)N1CC=C(c2ccccc2)CC1 (stereo not given),1%[59 µM],-3%,23%,-8%,-1%
Cc1cccc(NC(=S)N2CCCCCC2)c1,-13%[59 µM],12%,32%,0%,-12%
CC(=O)Oc1ccc(C(=O)Nc2nnc(C)s2)cc1,4%,1%,21%,-11%,11%
COc1ccc(-c2csc3ncnc(N4CCN(c5ccccc5Cl)CC4)c23)cc1,-16%,6%,22%,-10%,-22%
COC(=O)[C@@]1(Cc2ccc(OC)cc2)[C@H]2c3cc(C(=O)N4CCCC4)n(CCO)c3C[C@H]2CN1C(=O)c1ccccc1,50µM*,2%,10%,-29%,-32%
CCOc1ccccc1NC(=O)Cn1c(=O)n(CCC(=O)NCc2ccc3c(c2)OCO3)c(=O)c2ccccc21,30%[59 µM],6%,75%,-18%,?
CCCn1c(SCC(=O)NC2CCCCC2)nnc1-c1ccccn1,-3%,-8%,43%,10%,?
CN(NC(=O)CN1C(=O)c2ccccc2C1=O)C1=NS(=O)(=O)c2ccccc21,79µM*,3%,27%,-10%,-12%
CC(=O)Nc1nnc(-c2ccc(Cl)s2)o1,14µM*,3%,20%,-28%,-31%
COc1ccc(N2CCN(CC(O)COc3ccc(F)cc3)CC2)cc1 (stereo not given),16µM*,41%,-8%,?,?
Clc1ccc(Cn2ncc3c(NCc4ccccc4)ncnc32)c(Cl)c1,-11%,.,.,.,0%
NC(=S)NNc1ccc(Cl)c(Cl)c1,13µM*,27%,-13%,?,?
Cc1ccc(C)c(-c2cc(C(=O)NC3CC3)c3ccccc3n2)c1,45µM*,-22%,20%,-24%,-25%
O=C1NC(=S)SC1=Cc1ccccc1C(=O)O,.,50%,.,.,.
Cc1csc(NC(=O)c2cccn2C)n1,-9%,10%,-8%,-33%,?
COc1cccc(/C=N/NC(=O)C(=O)N/N=C/c2cccc(OC)c2O)c1O,5%,4%,37%,100µM*,50µM*
CC[n+]1c(/C=C/N(C)c2ccccc2)n(-c2ccccc2)c2ccc(-c3nc4ccccc4s3)cc21,25µM*,27%,-13%,35µM*,-18%
Cc1cc(C)c2nc3sc(=Cc4ccc(-c5ccccc5C(=O)O)o4)c(=O)n3c2c1,.,13µM*,.,.,.
CCCCCCCN(c1ccccc1)[C@@H]1C[C@H]2CCCC(=O)N3CC[C@@H](C1)[C@@H]23,.,28%,-13%,45µM*,.
OCC[C@@H]1C[C@H](O)[C@@H](O)[C@@]2(Cc3ccccc3O2)O1,9%,6%,37%,-21%,-20%
CC[n+]1ccccc1/C=C/Nc1ccccc1,45µM*,10%,38%,-12%,-6%
Cc1cc(=O)[nH]c(-c2ccccc2O)n1,11%[59 µM],14%,14%,-10%,11%
COc1ccc(C(=O)NC(=S)Nc2ccc(CN3CCCCC3)cc2)cc1Cl,13µM*,-20%,-34%,?,?
SMILES,G9a inh,GLS inhibitor,HP1b binding inh,JMJD2A Tudor,BAZ2B inh
S=C(NN=Cc1ccccn1)N(Cc1ccccn1)Cc1ccccn1,.,30%,?,20µM*,.
CC(=O)N1CCN(c2ccccc2NC(=O)COc2ccc(Br)cc2)CC1,-13%[12.7 µM],-3%,24%,-15%,-6%
Cc1ccc(-c2nc3cnccn3c2Nc2c(C)cccc2C)o1,45µM*,9%,?,?,13%
COc1cccc(NC(=O)N2CCN(c3cccc(C)c3)C(C)C2)c1 (stereo not given),-41%,8%,22%,-32%,?
Oc1ccc(N=Nc2cccc(C(F)(F)F)c2)cc1C=Nc1ccc(N2CCOCC2)cc1,?,-2%,?,?,?
Cc1ccc(NC(=S)N(CCN2CCCCC2)Cc2ccco2)cc1Cl,50µM*,4%,-14%,-31%,-32%
COc1cccc(-c2csc(N3CCN(C(=O)Nc4ccc(Cl)cc4)CC3)n2)c1,?,0%,13%,-18%,-14%
CCCOc1ccccc1NC(=O)c1ccc(N)cc1,-4%[12.7 µM],1%,27%,-11%,7%
CNS(=O)(=O)c1ccc(NC(=O)c2nc3nc(C)cc(C(F)F)n3n2)cc1,3%[59 µM],-13%,31%,-18%,2%
CCOC(=O)c1sc(Nc2ccc(Br)cc2)nc1C,?,2%,9%,56µM*,-26%
CCN(Cc1ccccc1)C(=O)C1CCN(Cc2ccc(SC)cc2)CC1,0%,5%,?,20µM*,-22%
CC1(C)SC(=S)N(/N=C/c2cccnc2)C1N(O)C(=O)Nc1ccccc1 (stereo not given),-6%,51%,29%,-9%,-33%
O=C1C(=O)N(CCc2c[nH]c3ccccc23)C(c2cccnc2)/C1=C(/O)c1ccccc1 (stereo not given),50µM*,.,.,.,-22%
COc1ccccc1N1CCN(/N=C/c2cc([N+](=O)[O-])ccc2Cl)CC1,?,3%,-20%,?,7.9µM*
O=C1CCCCCN1C(=O)c1ccc(C(=O)N2CCCCCC2=O)cc1,6%,0%,-10%,-18%[11.4 µM],3%
Cn1nc(C(=O)NCc2ccccn2)c2ccccc2c1=O,-5%[59 µM],3%,16%,22µM*,?
Nc1ccc(C2=Nc3cccc4cccc(c34)N2)cc1,?,8%,25%,-23%,50µM*
COc1ccc(OCC(=O)OCC(=O)N2CC(=O)Nc3ccccc32)cc1,-27%,-1%,23%,-3%,-5%
O=C(O)CCC(=O)Nc1sc2c(c1C(=O)NCc1ccccc1)CCCC2,?,8%,16%,-12%,-19%
COc1ccc(C(CNC(=O)c2ccc(NS(=O)(=O)c3ccc4c(c3)OCCO4)cc2)N(C)C)cc1 (stereo not given),?,-2%,9%,-17%,-25%
CC1=C(C)[N+](=O)C2(O)CCCCC2(C)N1[O-] (stereo not given),-13%,10%,37%,6%,-28%[57.1 µM]
CC1(C)SC(=S)N(/N=C/c2ccccc2O)C1N(O)C(=O)Nc1ccccc1 (stereo not given),-42%,1µM*,-12%,?,?
COc1ccccc1CNC(=O)c1ccc2nc(CCc3ccccc3)oc2c1,10%[59 µM],-10%,26%[57 µM],-17%,0%
COC(=O)/C=C1\C(=O)N(c2nc3ccccc3s2)C(=S)N1c1ccc(F)cc1,71µM*,-6%,15%,-12%,8%
Fc1ccc(-n2cc(-c3ccccc3)c3c(N4CCOCC4)ncnc32)cc1,-46%,2%,48%,-30%,?
CC1=CC(=O)C=C(C)C1=NOS(=O)(=O)c1ccccc1,?,-5%,-16%,-2%[57.1 µM],?
O=C(NC(C(=O)c1ccccc1)n1c(=O)cc[nH]c1=S)c1ccccc1 (stereo not given),14µM*,44%,37%,?,1%
